Data taken from PubChem BioAssay (Tox21).
A number with no mark means an inactive call. Records with an inconclusive call do not appear. A call without a number means that no potency is given here. Calls of active or inactive are those of the source. Unless noted, calls come from the whole dose curve.

Columns and labels:
[1] = biological target: Thyrotropin receptor (Homo sapiens) (UniProt P16473); assay: qHTS assay to identify small molecule agonists of the thyroid stimulating hormone receptor (TSHR) signaling pathway (AID 1224843); note: nearly all actives have a fitted effect of over 45% in size
Outline: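 Agonist-mode screen: TSHR HEK293 cells received test chemicals for half an hour at room temperature, then HTRF cAMP detection reagents for one hour prior to fluorescence measurement. Each chemical ran as a 15-concentration series, triplicated.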

[2] = qHTS assay to identify small molecule agonists of the hypoxia (HIF-1) signaling pathway - cell viability counter screen (AID 1224844); note: nearly all actives have a fitted effect of over 50% in size; note: potency is the fitted concentration of half-maximal effect
Outline: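 Viability counter screen: HRE-bla ME-180 cells plated 5 hrs before compound addition, treated 17 hrs at 37C and 5% CO2, then CellTiter-Glo added after the FRET reporter read; luminescence after 30 min.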

[3] = qHTS assay to identify small molecule agonists of H2AX (AID 1224845; active = well fitted activation curve with a large enough effect in the signal ratio in the repeat runs, not every such curve was filed as active; the % refers to the signal ratio)
Outline: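 Wild-type CHO-K1 cells, plated overnight, exposed 3hr at 37C to 15 concentrations (0.76% DMSO final). Lysed, then HTRF anti-pH2AX (S139) cryptate and anti-H2AX-d2 antibodies, 24 hr room temperature; 665/620 nm emission read.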

[4] = qHTS assay to identify small molecule agonists of the hypoxia (HIF-1) signaling pathway (AID 1224846; active = well fitted activation curve with a large enough effect in the signal ratio in the repeat runs, not every such curve was filed as active; the % refers to the signal ratio)
Outline: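 Agonist mode reporter screen. ME-180 cells stably expressing bla under HRE control received test compounds in DMSO for 17 hrs (37C, 5% CO2), and beta-lactamase activity was then detected with the CCF4-AM FRET substrate.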

[5] = qHTS assay to identify small molecule agonists of H2AX - cell viability counter screen (AID 1224847); note: top concentration of the series differs between compounds; nearly all actives have a fitted effect of over 30% in size
Outline: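 Viability of CHO-K1 (wild type) cells after 3 hr compound exposure was measured by CellTiter-Glo luminescence.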

[6] = qHTS assay to identify small molecule antagonists of the estrogen related receptor (ERR) signaling pathway from Tox21 library (AID 1224848; active = well fitted curve in the direction sought with a large enough effect in the repeat runs; an effect the other way counts as inactive or inconclusive; note: nearly all actives have a fitted effect of over 50% in size; note: potency is the fitted concentration of half-maximal effect)
Outline: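 Quantitative high-throughput format: ERR reporter cells (2,000/well) pre-incubated 6 h, treated 18 h at 37 C with compounds in DMSO alongside positive and negative controls, then read by ONE-Glo luminescence.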

[7] = qHTS assay to identify small molecule agonists of the estrogen related receptor (ERR) signaling pathway from Tox21 library (AID 1224849); conditions: ERR reporter cell line, ONE-Glo luciferase, 18 h; at 92.4 µM (top of the series) unless noted; note: nearly all actives have a fitted effect of over 15% in size
Outline: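 Quantitative HTS in agonist format: NTP ERR cell line, compounds transferred in DMSO after 6 h plating, 18 h incubation at 37 C, ONE-Glo luminescence endpoint.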

[8] = qHTS RealTime-Glo MT Cell Viability Assay in HepG2 cells - 24 hour (AID 1224867; active = well fitted curve in the direction sought with a large enough effect in the repeat runs; an effect the other way counts as inactive or inconclusive; note: nearly all actives have a fitted effect of over 50% in size)
Outline: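 HepG2 cells were seeded at 600 cells/well together with NanoLuc luciferase and a cell-permeant prosubstrate, preincubated 5 h at 37 C/5% CO2, then pin-dosed with compounds in DMSO. Nonlytic luminescence from viable cells was read at each time point.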

[9] = qHTS RealTime-Glo MT Cell Viability Assay in HEK293 cells - 32 hour (AID 1224868; active = well fitted curve in the direction sought with a large enough effect in the repeat runs; an effect the other way counts as inactive or inconclusive; note: nearly all actives have a fitted effect of over 50% in size; note: potency is the fitted concentration of half-maximal effect)
Outline: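 HEK293 cells were seeded at 600 cells/well together with NanoLuc luciferase and cell-permeant prosubstrate, preincubated 5 h at 37 C/5% CO2, then given compound in DMSO by pintool. Luminescence from viable-cell prosubstrate reduction was read repeatedly over 40 h.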

[10] = A CellTox Green Cytotoxicity Assay to monitor cytotoxicity in HEK293 cells - 0 hour (AID 1224869; active = well fitted curve in the direction sought with a large enough effect in the repeat runs; an effect the other way counts as inactive or inconclusive; note: nearly all actives have a fitted effect of over 50% in size; note: potency is the fitted concentration of half-maximal effect)
Outline: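 Dead-cell fluorescence measured kinetically: asymmetric cyanine dye, HEK293, 600 cells/well, 5 h settle, 23 nL cpd/DMSO, 37 C, reads 0–40 h every 8 h.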

Chain of Thyrotropin receptor (Homo sapiens) (P16473 whole entry, looked up): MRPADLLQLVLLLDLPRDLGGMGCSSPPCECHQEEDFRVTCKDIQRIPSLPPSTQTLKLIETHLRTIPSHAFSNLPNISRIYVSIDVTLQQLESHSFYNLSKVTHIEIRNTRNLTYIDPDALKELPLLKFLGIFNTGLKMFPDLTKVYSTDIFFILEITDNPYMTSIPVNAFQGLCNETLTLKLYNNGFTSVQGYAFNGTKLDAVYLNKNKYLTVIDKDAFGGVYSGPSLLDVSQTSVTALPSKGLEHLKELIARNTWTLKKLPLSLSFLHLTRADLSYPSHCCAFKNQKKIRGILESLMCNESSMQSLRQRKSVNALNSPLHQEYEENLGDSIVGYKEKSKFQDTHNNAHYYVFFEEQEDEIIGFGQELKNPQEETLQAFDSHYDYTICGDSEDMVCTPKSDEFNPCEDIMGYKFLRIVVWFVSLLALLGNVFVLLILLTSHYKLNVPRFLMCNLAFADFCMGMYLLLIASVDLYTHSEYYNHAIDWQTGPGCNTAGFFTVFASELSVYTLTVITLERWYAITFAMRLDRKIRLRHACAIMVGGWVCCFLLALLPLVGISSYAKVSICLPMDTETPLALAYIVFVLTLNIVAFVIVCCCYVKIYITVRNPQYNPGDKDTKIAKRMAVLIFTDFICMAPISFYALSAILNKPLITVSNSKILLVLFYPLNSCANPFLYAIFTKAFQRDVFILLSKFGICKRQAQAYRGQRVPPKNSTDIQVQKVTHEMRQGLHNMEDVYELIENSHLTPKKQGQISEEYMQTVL

SMILES | Potency [1] | Potency [2] | Potency [3] | outcome [4] | Potency [5] | Potency [6] | activity change, positive = activation [7] | outcome [8] | Potency [9] | Potency [10]
CCCCCC1CCC(=O)O1 (stereo not given) | inactive | inactive | inactive | inactive | inactive | inactive | 4.33% | inactive | inactive | inactive
CC(O)CN (stereo not given) | inactive | inactive | inactive | inactive | inactive | inactive | 0.61% | inactive | inactive | inactive
CCC1=C(C)CN(C(=O)NCCc2ccc(S(=O)(=O)NC(=O)NC3CCC(C)CC3)cc2)C1=O (stereo not given) | inactive | inactive | inactive | inactive | inactive | inactive | -15.8% [at 42.5 µM] | inactive | inactive | inactive
O=C(O)CNc1ccccc1 | inactive | inactive | inactive | inactive | inactive | inactive | 8.78% | inactive | inactive | inactive
CCC(C)CCCC(C)(C)O (stereo not given) | inactive | inactive | inactive | inactive | inactive |  |  | inactive | inactive | inactive
O=C(N[C@@H](Cc1ccccc1)[C@@H](O)C(=O)N1C[C@@H](O)[C@@H](O)C1)c1cc2cc(Cl)ccc2[nH]1 | inactive | inactive | inactive | inactive | inactive | 54.5 µM (active) | -40.7% | inactive |  | inactive
CCOc1ccc(NC(C)=O)cc1N | inactive | inactive | inactive | inactive | inactive | inactive | 8.88% | inactive | inactive | inactive
C=C[Si]1(C)O[Si](C)(C=C)O[Si](C)(C=C)O[Si](C)(C=C)O1 (stereo not given) | inactive | inactive | inactive | inactive | inactive |  |  | inactive | inactive | inactive
CCC[Si](OC)(OC)OC | inactive | inactive | inactive | inactive | inactive | inactive | -6.41% | inactive | inactive | inactive
CC(=O)Nc1ccccc1O | inactive | inactive | inactive | inactive | inactive | inactive | -0.899% | inactive | inactive | inactive
Cc1cc(SC2=C(O)C[C@@](CCc3ccc(N)cc3)(C(C)C)OC2=O)c(C(C)(C)C)cc1CO | inactive | inactive | inactive | inactive | inactive | inactive | -7.37% | inactive | inactive | inactive
C[Si](C)(C)O[Si](C)(C)O[Si](C)(C)C | inactive | inactive | inactive | inactive | inactive |  |  | inactive | inactive | inactive
CC(CC(C#N)(c1ccccc1)C(C)C)N(C)C (stereo not given) | inactive | inactive | inactive | inactive | inactive | inactive | 2.64% [at 42.5 µM] | inactive | inactive | inactive
CC(COc1ccccc1)NC(C)C(O)c1ccc(O)cc1 (stereo not given) | inactive | inactive | inactive | inactive | inactive | inactive | 0.415% [at 42.5 µM] | inactive | inactive | inactive
O=C1c2ccccc2C(=O)C1c1ccc2ccccc2n1 | inactive | inactive | inactive | inactive | inactive |  |  | inactive |  | 
C=Cc1ccc(C=C)cc1 | inactive | inactive | inactive | inactive | inactive | inactive | 3.76% | inactive | inactive | inactive
Cc1cc(N)n(-c2ccccc2)n1 | inactive | inactive | inactive | inactive | inactive | inactive |  | inactive | inactive | inactive
CCCCCCCCCCCCCCCCN | inactive | inactive | inactive | inactive | inactive |  |  | inactive | inactive | 
CCCCCCCCCCCCN1CCOCC1 | inactive | inactive | inactive | inactive | inactive | inactive | -8.24% | inactive | inactive | inactive
CC(C)=CCC[C@H](C)CCO | inactive | inactive | inactive | inactive | inactive |  |  | inactive | inactive | inactive
O=C(Nc1ccccc1)c1cc([N+](=O)[O-])ccc1Cl | inactive | inactive | inactive | inactive | inactive | 54.5 µM (active) | -35.1% | inactive | inactive | inactive
Cc1ccc(NC=O)c(C)c1 | inactive | inactive | inactive | inactive | inactive |  |  | inactive | inactive | inactive
CCC(C)C1N=C(C)C(C)S1 (stereo not given) | inactive | inactive | inactive | inactive | inactive | inactive | -2.96% | inactive | inactive | inactive
CCCCCCCCCCCCSCCOCCO | inactive | inactive | inactive | inactive | inactive | inactive | -7.91% [at 42.5 µM] | inactive | inactive | inactive
O=Cc1ccc([N+](=O)[O-])cc1 | inactive | inactive | inactive | inactive | inactive | inactive | 51.8% (active) | inactive | inactive | inactive
CCCCCO | inactive | inactive | inactive | inactive | inactive | inactive | -0.565% | inactive | inactive | inactive

SMILES | Potency [1] | Potency [2] | Potency [3] | outcome [4] | Potency [5] | Potency [6] | activity change, positive = activation [7] | outcome [8] | Potency [9] | Potency [10]
CC(=O)Nc1ccn(C2COC(COC(=O)c3ccccc3)O2)c(=O)n1 (stereo not given) | inactive | inactive | inactive | inactive | inactive | inactive | -13.3% [at 42.5 µM] | inactive | inactive | inactive
O=C(NC1CCN(CCc2c[nH]c3ccccc23)CC1)c1ccccc1 | inactive | inactive | inactive | inactive | inactive |  |  | inactive | 7.56 µM (active) | inactive
C=CC(O)CCCCC (stereo not given) | inactive | inactive | inactive | inactive | inactive |  | 1.36% | inactive | inactive | inactive
OCCc1ccncc1 | inactive | inactive | inactive | inactive | inactive | inactive | 1.06% | inactive | inactive | inactive
NC(=O)c1ccccc1C(N)=O | inactive | 49.2 µM (active) | inactive | inactive | inactive | 48.8 µM (active) | -52.8% | inactive | 31 µM (active) | 49.2 µM (active)
O=C(Cl)c1ccc(F)c(Cl)c1 | inactive | inactive | inactive | inactive | inactive | inactive | -7.97% | inactive |  | inactive
O=C(O)COCC(=O)O | inactive | inactive | inactive | inactive | inactive |  |  | inactive | inactive | inactive
CC(C)Oc1ccccc1O | inactive | inactive | inactive | inactive | inactive | inactive |  | inactive | inactive | inactive
O=C(c1ccco1)N1CCNCC1 | inactive | inactive | inactive | inactive | inactive | inactive | 3.89% [at 42.5 µM] | inactive | inactive | inactive
COC(=O)/C=C/C(C)=C\C=C\C(C)=C\C=C\C=C(C)\C=C\C=C(C)\C=C\C(=O)O | inactive | inactive | inactive | inactive | inactive | inactive | 4.73% | inactive | inactive | inactive
COc1ccc(/C(C)=C/C(=O)O)c(OC)c1 | inactive | inactive | inactive | inactive | inactive | inactive | 8.11% [at 42.5 µM] | inactive | inactive | inactive
N#CCCCC(C#N)CCC#N (stereo not given) | inactive | inactive | inactive | inactive | inactive | inactive | 0.869% | inactive |  | inactive
CCn1nc(Cc2ccccc2)cc1C1CCN(C[C@H]2C[C@H](N(C)[C@@H](C(=O)O)C(C)C)C[C@@H]2c2cccc(F)c2)CC1 | inactive | inactive | inactive | inactive | inactive |  | -18.7% | inactive |  | inactive
CC(O)C(C)O (stereo not given) | inactive | inactive | inactive | inactive | inactive |  |  | inactive | inactive | inactive
CC1(C)CC(O)CC(C)(C)N1[O] | inactive | inactive | inactive | inactive | inactive |  |  | inactive | inactive | inactive
CC(Cc1ccccc1)(NC(=O)CN)c1ccccc1 (stereo not given) | inactive | inactive | inactive | inactive | inactive |  |  | inactive | inactive | inactive
CCCCCCCCCCCC(=O)OCC | inactive | inactive | inactive | inactive | inactive |  |  | inactive | inactive | inactive
CC(C)(C)N | inactive | inactive | inactive | inactive | inactive |  |  | inactive | inactive | inactive
CC1(C)[C@@H]2CC[C@]3(C2)[C@@H]1C(=O)CCC3(C)C | inactive | inactive | inactive | inactive | inactive |  |  | inactive | inactive | inactive
C/C=C1\[C@H]2C=C(C)C[C@]1(N)c1ccc(=O)[nH]c1C2 | inactive | inactive | inactive | inactive | inactive |  |  | inactive | inactive | inactive
CCCCCCC/C=C/C=O | inactive | inactive | inactive | inactive | inactive |  |  | inactive | inactive | inactive
FC(F)(Cl)C(F)(Cl)Cl | inactive | inactive | inactive | inactive | inactive |  |  | inactive | inactive | inactive
COC(=O)c1cc(Cl)ccc1[N+](=O)[O-] | inactive | inactive | inactive | inactive | inactive |  |  | inactive | inactive | inactive
Nc1ccc(F)cc1F | inactive | inactive | inactive | inactive | inactive |  |  | inactive | inactive | inactive
O=[N+]([O-])c1ccc(Cl)cc1Cl | inactive | inactive | inactive | inactive | inactive |  |  | inactive | inactive | inactive
CC(C)=CCC/C(C)=C/C=N/O | inactive | inactive | inactive | inactive | inactive |  |  | inactive | inactive | inactive
